# Bead autofluor: flagged as autofluorescent in microsphere protease counterscreen | compound autofluorescence counterscreen, microsphere flow cytometry; active compounds read high | fluorescence intensity (test concentration not listed) | 360,000 compounds, 3.1% hits; in the data active means fluorescence intensity above about 16000; inconclusive means no clear call, values can overlap the other calls
# GDH-TPI inh: inhibits GDH-TPI coupling enzymes, artifact for Mtb FBA screen; GDH-TPI coupled enzyme counterscreen, NADH absorbance; inhibition, % at 4.8 µM; 360,000 compounds, 1.2% hits; AID 588335; in the data active means inhibition above about 30%
# BoNT-A LC inh2: BoNT A light chain protease inhibition; multiplex microsphere protease substrate cleavage, flow cytometry; inhibition, % at 10 µM; 360,000 compounds, 0.17% hits; AID 588499
# Mtb FBA inh: inhibits M. tuberculosis FBA enzyme; 360,000 compounds, 2.3% hits; purified M. tuberculosis FBA, fluorescence read-out; inhibition, % at 1 µM; AID 588726; in the data active means inhibition above about 27%
# Target sequence (P9WQA3 whole entry, looked up): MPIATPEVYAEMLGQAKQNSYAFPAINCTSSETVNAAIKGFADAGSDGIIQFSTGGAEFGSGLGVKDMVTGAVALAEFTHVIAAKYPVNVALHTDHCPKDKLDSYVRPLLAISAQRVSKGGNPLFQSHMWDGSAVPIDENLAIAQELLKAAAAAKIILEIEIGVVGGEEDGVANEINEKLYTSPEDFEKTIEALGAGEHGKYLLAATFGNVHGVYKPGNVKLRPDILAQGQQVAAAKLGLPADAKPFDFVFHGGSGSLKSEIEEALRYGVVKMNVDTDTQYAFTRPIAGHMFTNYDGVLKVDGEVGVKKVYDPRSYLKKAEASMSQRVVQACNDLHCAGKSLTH
# BoNT-F LC inh: blocks Botulinum neurotoxin F light chain protease; inhibition, % at 10 µM; Multiplex microsphere protease cleavage assay, flow cytometry; 360,000 compounds, 0.22% hits; in the data active means inhibition above about 35%, passing the limit was not always enough; inconclusive means no clear call, values can overlap the other calls
# Anthrax LF inh2: anthrax lethal factor protease inhibition; inhibition, % at 10 µM; 360,000 compounds, 0.12% hits; multiplex microsphere protease cleavage assay, LF; P15917
# Numbers stand for hits; – = inactive; ? = inconclusive; · = not tested or not shown; + = active, no number. Only some compounds are listed: those with a hit (about 6.6% of all), similar ones and a draw of the others. Unless noted, no stated cut-off is given here; in the data, active means inhibition above about 30%; inconclusive means no clear call, values can overlap the other calls; inactive means below that.
SMILES,Bead autofluor,GDH-TPI inh,BoNT-A LC inh2,Mtb FBA inh,BoNT-F LC inh,Anthrax LF inh2
COCCCNc1oc(-c2ccccc2F)nc1C#N,–,–,–,+,–,–
Cc1ccc(-n2c3c(c(=O)[nH]c2=O)C(NS(=O)(=O)c2ccc(C)cc2)(C(F)(F)F)C(=O)N3)cc1 (configuration not stated),–,–,–,–,–,–
O=C(N/N=C/C(Cl)=C/c1ccccc1)c1ccco1,–,35.4,–,–,–,–
CC1(C)COC(Cc2ccccc2)=N1,–,–,–,–,–,–
Cc1cccc(-c2noc(CCCC(=O)N3CCOCC3)n2)c1,21401,–,–,–,–,–
CC(=O)Nc1nnc(/C=C/c2cccc([N+](=O)[O-])c2)s1,–,–,–,–,63,–
Cc1ccccc1NC(=O)CSc1nnc(NC(=O)c2ccco2)s1,–,–,–,–,–,–
CC(=O)Oc1cc2oc(=O)c3c(c2cc1Cl)CCC3,–,–,–,+,–,–
CCOC(=O)Cn1nnnc1CN(Cc1ccccc1)Cc1cc2cc(CC)ccc2[nH]c1=O,–,–,–,–,–,–
O=C(NCCCN1CCOCC1)c1c(F)cccc1F,21499,–,?,–,–,–
CN(C)c1ccc(C#Cc2ccc3cc(CCO)oc(=O)c3c2)cc1,–,–,–,–,–,–
O=C(c1cccc(C(F)(F)F)c1)N1CCC(O)(CS(=O)(=O)Cc2ccccc2Cl)CC1,20377,–,?,–,–,–
COc1ccc(C(=O)Nc2ccccc2N2CCCC2)cc1S(=O)(=O)N1CCOCC1,?,–,–,–,–,–
CCOc1cc(CN2CCCCC2)ccc1OC,–,–,–,–,–,–
COc1ccc2oc(=N)c(C(=O)NCc3ccccc3)cc2c1,–,–,–,–,–,–
COc1cccc2c1cc1c(=O)n(CC(=O)NCCCN3CCCCC3)nc(C)n12,–,–,–,116,–,–
OCc1cc(C(O)CNCCCCCCOCCCCc2ccccc2)ccc1O (configuration not stated),–,–,–,28,–,–
N#C/C(=C\c1cc(Cl)cc(Cl)c1O)C(=O)NC1CCCCC1,16628,–,?,–,–,–
N#Cc1c(-c2ccncc2)c2c([nH]c1=S)CCCC2,–,–,–,–,–,–
Cc1ccc(CNC(=O)c2ccc(C#CC(C)(C)O)s2)cc1,22677,–,?,–,–,–
Cc1cc2oc(=O)c(CC(=O)O)c(C)c2c2occ(C(C)(C)C)c12,–,–,–,–,–,–
CNC(=O)COC(=O)c1ccccc1Oc1ccccc1,16994,–,–,–,–,–
COC(CNC(=O)c1ccc2c(c1)nc(C)n2-c1cc(C)cc(C)c1)OC,–,–,–,–,–,–
Cn1ncc(Br)c1C(=O)N1CCCCCC1,–,–,–,–,–,–
c1ccc2c(-c3nc4ncccc4o3)cccc2c1,–,–,–,+,–,–
SMILES,Bead autofluor,GDH-TPI inh,BoNT-A LC inh2,Mtb FBA inh,BoNT-F LC inh,Anthrax LF inh2
OC[C@@H]1CN(CCc2ccccc2)C[C@H](n2cnc3c(NCc4ccc(F)cc4)ncnc32)O1,–,–,–,–,–,–
C/C(=N/O)c1ccc(Oc2cnccn2)cc1,–,–,–,–,–,–
CCSc1nnc(-c2cccc(S(=O)(=O)N(CC)CC)c2)n1Cc1ccccc1,–,–,?,–,–,–
Fc1ccc(Br)cc1C1C=C(c2ccc(Br)cc2)Nc2ncnn21 (configuration not stated),22136,–,–,–,–,–
CCOC(=O)c1cc2c(=O)n3ccccc3nc2n(Cc2ccccc2)c1=N,–,–,–,79,–,–
CC(=O)Nc1ccc(NC(=O)c2ccccc2N(C)S(C)(=O)=O)cc1,24126,–,–,–,–,–
Cc1csc(NC(=O)CSc2nsc(SCC(=O)Nc3nc(C)cs3)c2C#N)n1,21632,–,?,–,–,–
Cc1cccc2sc(NC(=O)c3ccc(NS(=O)(=O)c4cccs4)cc3)nc12,–,32,–,–,–,–
COc1ccc(CN2CCN(S(=O)(=O)c3ccc(F)cc3)CC2)c(OC)c1OC,21826,–,–,–,–,–
Cc1ccc(C(=O)CSc2n[nH]c(C)n2)cc1,–,–,–,–,–,–
COc1ccc(-c2cnnc(N/N=C/c3ccc(OC)c(OC)c3)n2)cc1,–,53.9,–,–,–,–
CC(C)C(=O)Nc1ccc2c(c1)nc(CCN1CCN(C)CC1)n2C,24142,–,–,–,–,–
COc1ccc(Cc2nc(-c3ccc(Cl)cc3)no2)cc1,–,–,–,–,–,–
CC1=NN(c2ccc(Cl)cc2)C(=O)C1,–,–,–,–,–,–
COc1ccc(-c2csc(C)n2)cc1OC,23023,–,–,–,–,–
C=CCn1c(SCC(=O)NC2CCCCC2)nnc1-c1cccnc1,–,–,–,–,–,–
O=C(O)C1C2C=CC(O2)C1C(=O)Nc1ccc(S(=O)(=O)Nc2ccccc2)cc1 (configuration not stated),21995,–,–,–,–,–
O=C(CN1C(=O)S/C(=C\C=C\c2ccccc2)C1=O)Nc1ccc(O)cc1,–,33.3,–,–,–,–
CC(C)C(=O)N1CCN(C2=NS(=O)(=O)c3ccccc32)CC1,–,–,–,–,–,–
CCOC(=O)c1c(NC(=O)c2ccccc2Cl)sc2c1CCc1ccccc1-2,–,–,–,–,–,–
CN(C)/C=C1\C(=O)N(c2ccc(Cl)cc2)CS1(=O)=O,23839,–,–,–,–,–
O=C(NS(=O)(=O)c1ccccc1)c1ccccc1F,–,–,–,–,–,–
O=C(c1cccc(C(F)(F)F)c1)N1CCC(O)(CS(=O)(=O)Cc2ccccc2)CC1,–,–,–,–,–,–
O=C(Nc1ccccc1Oc1ccccc1)c1cccc([N+](=O)[O-])c1,20430,–,?,–,–,–
CCc1c(C)c(C#N)c2nc3ccccc3n2c1NCCCN(C)C,–,–,–,–,–,–
SMILES,Bead autofluor,GDH-TPI inh,BoNT-A LC inh2,Mtb FBA inh,BoNT-F LC inh,Anthrax LF inh2
O=P(Cc1ccccn1)(c1ccccc1)c1ccccc1,24061,–,–,–,–,–
CN(CCO)c1cc(N2CCN(C(=O)c3ccco3)CC2)c2nonc2c1[N+](=O)[O-],–,–,–,–,–,–
COCCCNC1=C(C#N)C(=O)NC(c2cccs2)S1 (configuration not stated),–,–,–,–,–,–
CC(NC(=O)C(=O)N1CCCCC1)C(c1cccs1)N1CCN(c2ccccc2)CC1 (configuration not stated),·,–,·,–,·,·
COCCN(C(=O)COC(=O)c1cc(C)n(-c2ccccc2)c1C)c1c(N)n(Cc2ccccc2)c(=O)[nH]c1=O,–,–,59.9,–,–,?
C=CCN(c1ccccc1)S(=O)(=O)c1cccc(C(=O)N(CC)CC(=O)Nc2c(F)cccc2F)c1,–,–,–,–,–,–
Cc1nc(Oc2ccc(Cl)cc2)c2oc3ccccc3c2n1,20568,–,?,–,–,–
COc1ccccc1NC(=O)N[C@@H](Cc1c[nH]c2ccccc12)C(=O)NN,–,–,–,–,–,–
